Assay results as given in ChEMBL document CHEMBL3433997, “St. Jude Leishmania screening dataset” (2016).

target: Solute carrier family 2, facilitated glucose transporter member 1 (Homo sapiens) (UniProt P11166); assay: ST_JUDE_LEISH: Cytotoxicity at 2uM final concentration against transgenic Leishmania Mexicana promastigotes LmGLUT1 that are glucose transport deficient and complemented with the human glucose transporter GLUT1. Activity is measured by DNA content using SYBR green in vitro; format: functional
Sequence (P11166 whole entry): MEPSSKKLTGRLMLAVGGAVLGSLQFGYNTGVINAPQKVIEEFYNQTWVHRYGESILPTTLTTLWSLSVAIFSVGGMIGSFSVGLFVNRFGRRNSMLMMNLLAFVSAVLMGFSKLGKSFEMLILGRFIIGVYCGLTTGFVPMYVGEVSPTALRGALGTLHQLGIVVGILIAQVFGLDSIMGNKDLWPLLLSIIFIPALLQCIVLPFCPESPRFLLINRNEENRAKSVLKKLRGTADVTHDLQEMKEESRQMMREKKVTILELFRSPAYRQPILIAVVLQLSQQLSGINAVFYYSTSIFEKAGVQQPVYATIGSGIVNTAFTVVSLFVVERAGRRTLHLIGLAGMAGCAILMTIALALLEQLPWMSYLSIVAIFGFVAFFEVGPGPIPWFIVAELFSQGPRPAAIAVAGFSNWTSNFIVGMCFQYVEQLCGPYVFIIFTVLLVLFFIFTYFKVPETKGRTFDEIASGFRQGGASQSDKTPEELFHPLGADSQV

SMILES | inhibition [%]
CCCc1cn2c3c(cc(C(=O)N[C@@H](Cc4ccccc4)[C@H](O)CNC4CCCCC4)cc13)N(CC)S(=O)(=O)CC2 | 0.5
COc1cccc2c(NN=Cc3cccc(Cl)c3)ccnc12 | 0.32
Cc1[nH]c(C)c(-c2ccc(OCCn3cnc(Cl)c3Cl)cc2)c(=O)c1Br | -1.35
O=C(Nc1cc2cc(-c3ccc(CN4CCCCC4)cc3)ccc2n2cnnc12)NC1CCCC1 | 22.1
CN1CCN(c2ccc(Cl)cc2NC(=O)C2COc3ccccc3O2)CC1 (stereo unspecified) | 0.88
COc1ccc(C(=O)N2CCC(C(=O)NC(C)c3ccc(-n4ccnc4)cc3)CC2)c2ccccc12 (stereo unspecified) | -1.06
Fc1ccc(-c2cc(NCCCn3ccnc3)nc(-c3cccnc3)n2)cc1 | 1.99
O=C(Nc1ccc(N2CCCN(Cc3cccc(F)c3)CC2)cc1)c1cccs1 | -0.38
NCC1CCCN1Cc1ccc(-c2ccc(-c3nc4cc(C(F)(F)F)ccc4[nH]3)s2)cc1 (stereo unspecified) | 1.42
Cc1ccc(Sc2ccc(NC(=O)CN3CCN(C(=O)c4ccco4)CC3)cc2)cc1C | 9.84
OCCN1CCN(C2Cc3ccc(F)cc3Sc3ccc(Cl)cc32)CC1 (stereo unspecified) | 0.59
Cc1cc(S(=O)(=O)N2CCCCC(c3ccc(C(F)(F)F)cc3)=N2)c(Cl)cc1Cl | 3.58
O=C(N/N=C/c1nc2ccccc2[nH]1)c1cccc([N+](=O)[O-])c1 | 2.46
CCN(CCCN1CCCCC1)c1cc(C)nc(Nc2ccc(C)cc2C(F)(F)F)n1 | -1.87
OC(CNCc1ccccc1OCc1ccccc1)c1cc(C(F)(F)F)cc(C(F)(F)F)c1 (stereo unspecified) | 8.75
Cn1ncc2c3c(CCN4CCC(NCc5cc6c(cn5)OCCO6)CC4)c(Cl)cnc3ccc21 | 1.09
